Measured values taken from publication PMC11006913.
Changes are numbered by the printed parent chain.

What was measured:
Experiment in all cases: PBM; 200 nM protein, PBS
Details in all cases: dsDNA, one strand shown
[1] = biological target: HESX1 (Homo sapiens, UniProt Q9UBX0 95-180, R165K)
[2] = biological target: HOXA7 (Homo sapiens, UniProt P31268 116-202)
[3] = biological target: T1, VENTX (Homo sapiens, UniProt O95231 78-163, Y115F)
T1 sequence: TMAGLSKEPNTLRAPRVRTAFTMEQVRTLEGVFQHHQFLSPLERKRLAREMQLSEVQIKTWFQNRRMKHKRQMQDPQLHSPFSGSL

[4] = biological target: HOXB6 (Homo sapiens, UniProt P17509 132-218, K202E)
[5] = biological target: HESX1 (Homo sapiens, UniProt Q9UBX0 95-180)
[6] = biological target: HOXA2 (Homo sapiens, UniProt O43364 129-215, R185T)
[7] = biological target: MSX2 (Homo sapiens, UniProt P35548 130-214, R199I)
[8] = biological target: HOXA2 (Homo sapiens, UniProt O43364 129-215, R185K)
[9] = biological target: MSX2 (Homo sapiens, UniProt P35548 130-214)
[10] = biological target: HESX1 (Homo sapiens, UniProt Q9UBX0 95-180, R109Q)
[11] = biological target: HESX1 (Homo sapiens, UniProt Q9UBX0 95-180, P111T)
[12] = biological target: MSX2 (Homo sapiens, UniProt P35548 130-214, F161Y)
[13] = biological target: HESX1 (Homo sapiens, UniProt Q9UBX0 95-180, F115L)
[14] = biological target: HOXA2 (Homo sapiens, UniProt O43364 129-215, Y150S)
[15] = biological target: HOXA7 (Homo sapiens, UniProt P31268 116-202, W177C)
[16] = biological target: HOXA2 (Homo sapiens, UniProt O43364 129-215)
[17] = biological target: HOXB6 (Homo sapiens, UniProt P17509 132-218)
[18] = biological target: T2, VENTX (Homo sapiens, UniProt O95231 78-163, R121Q)
T2 sequence: T1 sequence with F38Y, R44Q

[19] = biological target: T3, VENTX (Homo sapiens, UniProt O95231 78-163)
T3 sequence: T1 sequence with F38Y

[20] = biological target: T4, NKX2-6 (Homo sapiens, UniProt A6NCS4 118-204)
T4 sequence: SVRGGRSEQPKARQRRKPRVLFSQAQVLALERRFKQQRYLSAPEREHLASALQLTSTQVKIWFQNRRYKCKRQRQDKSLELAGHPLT

[21] = biological target: T5, NKX2-6 (Homo sapiens, UniProt A6NCS4 118-204, F151L)
T5 sequence: T4 sequence with F34L

[22] = biological target: HOXB9 (Homo sapiens, UniProt P17482 171-250, T197M)
[23] = biological target: ALX4 (Homo sapiens, UniProt Q9H161 200-286)
[24] = biological target: PRRX1 (Homo sapiens, UniProt P54821 80-166, F113S)
[25] = biological target: ALX4 (Homo sapiens, UniProt Q9H161 200-286, Q225E)
[26] = biological target: HOXB9 (Homo sapiens, UniProt P17482 171-250)
[27] = biological target: ALX1 (Homo sapiens, UniProt Q15699 118-204, L144V)
[28] = biological target: ALX1 (Homo sapiens, UniProt Q15699 118-204, L144R)
[29] = biological target: PROP1 (Homo sapiens, UniProt O75360 56-141)
[30] = biological target: PROP1 (Homo sapiens, UniProt O75360 56-141, R99H)
[31] = biological target: ALX3 (Homo sapiens, UniProt O95076 139-225, L168Q)
[32] = biological target: HOXB9 (Homo sapiens, UniProt P17482 171-250, R186Q)
[33] = biological target: ALX3 (Homo sapiens, UniProt O95076 139-225, L168V)
[34] = biological target: PROP1 (Homo sapiens, UniProt O75360 56-141, F88S)
[35] = biological target: PRRX1 (Homo sapiens, UniProt P54821 80-166)
[36] = biological target: HOXC9 (Homo sapiens, UniProt P31274 178-260, K195R)
[37] = biological target: HOXC10 (Homo sapiens, UniProt Q9NYD6 254-340)
[38] = biological target: HOXC9 (Homo sapiens, UniProt P31274 178-260)
[39] = biological target: HOXC9 (Homo sapiens, UniProt P31274 178-260, R193K)
[40] = biological target: HOXC10 (Homo sapiens, UniProt Q9NYD6 254-340, K271E)
[41] = biological target: VAX1 (Homo sapiens, UniProt Q5SQQ9 86-172)
[42] = biological target: HOXC9 (Homo sapiens, UniProt P31274 178-260, R222W)
[43] = biological target: VAX1 (Homo sapiens, UniProt Q5SQQ9 86-172, T142I)
[44] = biological target: VAX1 (Homo sapiens, UniProt Q5SQQ9 86-172, K157R)
Sequence of VAX1 (Homo sapiens, UniProt Q5SQQ9 86-172, K157R) (Q5SQQ9 86-172 K157R): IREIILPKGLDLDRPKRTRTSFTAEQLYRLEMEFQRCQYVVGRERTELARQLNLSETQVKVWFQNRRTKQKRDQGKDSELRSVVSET

Sequence of MSX2 (Homo sapiens, UniProt P35548 130-214, F161Y) (P35548 130-214 F161Y): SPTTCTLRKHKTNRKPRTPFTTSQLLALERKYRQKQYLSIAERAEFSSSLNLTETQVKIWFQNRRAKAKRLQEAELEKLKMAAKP
Sequence of MSX2 (Homo sapiens, UniProt P35548 130-214, R199I) (P35548 130-214 R199I): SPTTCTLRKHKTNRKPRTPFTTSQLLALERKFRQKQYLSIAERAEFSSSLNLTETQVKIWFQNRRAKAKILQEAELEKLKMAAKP
Sequence of HESX1 (Homo sapiens, UniProt Q9UBX0 95-180, R165K) (Q9UBX0 95-180 R165K): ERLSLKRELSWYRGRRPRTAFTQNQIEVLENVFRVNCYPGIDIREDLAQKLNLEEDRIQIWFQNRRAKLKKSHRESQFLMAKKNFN
Sequence of HESX1 (Homo sapiens, UniProt Q9UBX0 95-180, P111T) (Q9UBX0 95-180 P111T): as the sequence (Q9UBX0 95-180 R165K) above, with P17T, K71R counted along it
Sequence of HESX1 (Homo sapiens, UniProt Q9UBX0 95-180, F115L) (Q9UBX0 95-180 F115L): as the sequence (Q9UBX0 95-180 R165K) above, with F21L, K71R counted along it
Sequence of MSX2 (Homo sapiens, UniProt P35548 130-214) (P35548 130-214): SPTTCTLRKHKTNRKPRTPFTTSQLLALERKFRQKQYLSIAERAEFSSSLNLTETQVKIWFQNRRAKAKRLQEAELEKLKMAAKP
Sequence of HESX1 (Homo sapiens, UniProt Q9UBX0 95-180, R109Q) (Q9UBX0 95-180 R109Q): as the sequence (Q9UBX0 95-180 R165K) above, with R15Q, K71R counted along it
Sequence of HESX1 (Homo sapiens, UniProt Q9UBX0 95-180) (Q9UBX0 95-180): as the sequence (Q9UBX0 95-180 R165K) above, with K71R counted along it
Sequence of HOXC9 (Homo sapiens, UniProt P31274 178-260, R193K) (P31274 178-260 R193K): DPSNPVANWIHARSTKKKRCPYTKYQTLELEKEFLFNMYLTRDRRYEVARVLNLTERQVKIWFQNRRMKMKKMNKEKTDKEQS
Sequence of HOXA2 (Homo sapiens, UniProt O43364 129-215) (O43364 129-215): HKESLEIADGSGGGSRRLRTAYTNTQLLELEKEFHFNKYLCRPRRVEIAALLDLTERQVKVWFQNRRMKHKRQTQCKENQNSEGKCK
Sequence of ALX3 (Homo sapiens, UniProt O95076 139-225, L168Q) (O95076 139-225 L168Q): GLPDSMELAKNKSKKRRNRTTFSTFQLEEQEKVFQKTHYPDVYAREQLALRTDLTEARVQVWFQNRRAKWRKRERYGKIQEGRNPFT
Sequence of HOXC9 (Homo sapiens, UniProt P31274 178-260) (P31274 178-260): as the sequence (P31274 178-260 R193K) above, with K16R counted along it
Sequence of HOXC9 (Homo sapiens, UniProt P31274 178-260, R222W) (P31274 178-260 R222W): as the sequence (P31274 178-260 R193K) above, with K16R, R45W counted along it
Sequence of HOXA7 (Homo sapiens, UniProt P31268 116-202) (P31268 116-202): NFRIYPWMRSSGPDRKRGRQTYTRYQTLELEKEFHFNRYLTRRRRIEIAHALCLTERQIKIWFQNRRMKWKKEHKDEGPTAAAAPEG
Sequence of HOXA2 (Homo sapiens, UniProt O43364 129-215, R185K) (O43364 129-215 R185K): as the sequence (O43364 129-215) above, with R57K counted along it
Sequence of HOXB6 (Homo sapiens, UniProt P17509 132-218) (P17509 132-218): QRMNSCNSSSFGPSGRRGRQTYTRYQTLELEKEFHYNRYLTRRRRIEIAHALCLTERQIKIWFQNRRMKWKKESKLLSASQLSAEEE
Sequence of HOXA7 (Homo sapiens, UniProt P31268 116-202, W177C) (P31268 116-202 W177C): as the sequence (P31268 116-202) above, with W62C counted along it
Sequence of PROP1 (Homo sapiens, UniProt O75360 56-141, R99H) (O75360 56-141 R99H): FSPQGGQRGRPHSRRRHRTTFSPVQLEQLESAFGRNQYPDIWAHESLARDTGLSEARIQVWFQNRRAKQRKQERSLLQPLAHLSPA
Sequence of ALX4 (Homo sapiens, UniProt Q9H161 200-286) (Q9H161 200-286): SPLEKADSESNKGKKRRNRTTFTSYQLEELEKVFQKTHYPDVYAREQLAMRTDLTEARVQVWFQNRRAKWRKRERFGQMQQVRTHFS
Sequence of PRRX1 (Homo sapiens, UniProt P54821 80-166, F113S) (P54821 80-166 F113S): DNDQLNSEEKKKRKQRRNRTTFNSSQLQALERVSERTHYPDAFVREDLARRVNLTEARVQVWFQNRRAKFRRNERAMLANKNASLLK
Sequence of PRRX1 (Homo sapiens, UniProt P54821 80-166) (P54821 80-166): as the sequence (P54821 80-166 F113S) above, with S34F counted along it
Sequence of HOXB9 (Homo sapiens, UniProt P17482 171-250) (P17482 171-250): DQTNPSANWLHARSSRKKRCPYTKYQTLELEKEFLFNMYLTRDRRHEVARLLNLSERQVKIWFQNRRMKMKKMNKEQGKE
Sequence of HOXC9 (Homo sapiens, UniProt P31274 178-260, K195R) (P31274 178-260 K195R): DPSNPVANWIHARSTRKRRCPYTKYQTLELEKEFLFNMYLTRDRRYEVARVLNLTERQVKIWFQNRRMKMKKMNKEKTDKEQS
Sequence of PROP1 (Homo sapiens, UniProt O75360 56-141) (O75360 56-141): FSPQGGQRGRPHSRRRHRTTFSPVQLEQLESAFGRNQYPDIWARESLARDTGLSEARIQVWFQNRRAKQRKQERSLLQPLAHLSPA
Sequence of ALX3 (Homo sapiens, UniProt O95076 139-225, L168V) (O95076 139-225 L168V): as the sequence (O95076 139-225 L168Q) above, with Q30V counted along it
Sequence of ALX4 (Homo sapiens, UniProt Q9H161 200-286, Q225E) (Q9H161 200-286 Q225E): as the sequence (Q9H161 200-286) above, with Q26E counted along it
Sequence of HOXA2 (Homo sapiens, UniProt O43364 129-215, Y150S) (O43364 129-215 Y150S): as the sequence (O43364 129-215) above, with Y22S counted along it
Sequence of HOXB9 (Homo sapiens, UniProt P17482 171-250, R186Q) (P17482 171-250 R186Q): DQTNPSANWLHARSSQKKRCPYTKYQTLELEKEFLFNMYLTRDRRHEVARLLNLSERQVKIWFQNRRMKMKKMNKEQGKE
Sequence of ALX1 (Homo sapiens, UniProt Q15699 118-204, L144R) (Q15699 118-204 L144R): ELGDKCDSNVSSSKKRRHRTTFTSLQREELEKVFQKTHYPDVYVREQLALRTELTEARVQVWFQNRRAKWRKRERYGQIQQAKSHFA
Sequence of HOXB9 (Homo sapiens, UniProt P17482 171-250, T197M) (P17482 171-250 T197M): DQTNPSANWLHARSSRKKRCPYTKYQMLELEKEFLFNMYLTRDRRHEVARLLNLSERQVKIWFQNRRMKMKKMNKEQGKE
Sequence of HOXB6 (Homo sapiens, UniProt P17509 132-218, K202E) (P17509 132-218 K202E): as the sequence (P17509 132-218) above, with K71E counted along it
Sequence of VAX1 (Homo sapiens, UniProt Q5SQQ9 86-172, T142I) (Q5SQQ9 86-172 T142I): as the sequence (Q5SQQ9 86-172 K157R) above, with T57I, R72K counted along it
Sequence of VAX1 (Homo sapiens, UniProt Q5SQQ9 86-172) (Q5SQQ9 86-172): as the sequence (Q5SQQ9 86-172 K157R) above, with R72K counted along it
Sequence of PROP1 (Homo sapiens, UniProt O75360 56-141, F88S) (O75360 56-141 F88S): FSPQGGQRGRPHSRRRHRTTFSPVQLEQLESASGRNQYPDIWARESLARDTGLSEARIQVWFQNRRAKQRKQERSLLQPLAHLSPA
Sequence of HOXC10 (Homo sapiens, UniProt Q9NYD6 254-340) (Q9NYD6 254-340): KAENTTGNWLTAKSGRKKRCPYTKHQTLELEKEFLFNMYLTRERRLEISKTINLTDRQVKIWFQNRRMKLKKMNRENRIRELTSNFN
Sequence of HOXA2 (Homo sapiens, UniProt O43364 129-215, R185T) (O43364 129-215 R185T): as the sequence (O43364 129-215) above, with R57T counted along it
Sequence of HOXC10 (Homo sapiens, UniProt Q9NYD6 254-340, K271E) (Q9NYD6 254-340 K271E): as the sequence (Q9NYD6 254-340) above, with K18E counted along it
Sequence of ALX1 (Homo sapiens, UniProt Q15699 118-204, L144V) (Q15699 118-204 L144V): as the sequence (Q15699 118-204 L144R) above, with R27V counted along it

With CGCAATTA the binding signal [1] was 11.6 upbm affinity estimate (log intensity, higher = more binding, comparable within an allelic series), the binding signal [2] was 11.2 upbm affinity estimate (log intensity, higher = more binding, comparable within an allelic series) and the binding signal [3] was 11.4 upbm affinity estimate (log intensity, higher = more binding, comparable within an allelic series). The binding signal [4] was 9.82 upbm affinity estimate (log intensity, higher = more binding, comparable within an allelic series), the binding signal [5] was 11.8 upbm affinity estimate (log intensity, higher = more binding, comparable within an allelic series) and the binding signal [6] was 12.4 upbm affinity estimate (log intensity, higher = more binding, comparable within an allelic series). For the same sequence, the binding signal [7] was 12.6 upbm affinity estimate (log intensity, higher = more binding, comparable within an allelic series), the binding signal [8] was 13.1 upbm affinity estimate (log intensity, higher = more binding, comparable within an allelic series) and the binding signal [9] was 13.7 upbm affinity estimate (log intensity, higher = more binding, comparable within an allelic series). For the same sequence, the binding signal [10] was 8.21 upbm affinity estimate (log intensity, higher = more binding, comparable within an allelic series), the binding signal [11] was 10.1 upbm affinity estimate (log intensity, higher = more binding, comparable within an allelic series) and the binding signal [12] was 13.4 upbm affinity estimate (log intensity, higher = more binding, comparable within an allelic series). For the same sequence, the binding signal [13] was 7.22 upbm affinity estimate (log intensity, higher = more binding, comparable within an allelic series), the binding signal [14] was 10.7 upbm affinity estimate (log intensity, higher = more binding, comparable within an allelic series) and the binding signal [15] was 8.67 upbm affinity estimate (log intensity, higher = more binding, comparable within an allelic series). The binding signal [16] was 12.1 upbm affinity estimate (log intensity, higher = more binding, comparable within an allelic series) and the binding signal [17] was 11.7 upbm affinity estimate (log intensity, higher = more binding, comparable within an allelic series).
With GTCCTGCA the binding signal [1] was 6.29 upbm affinity estimate (log intensity, higher = more binding, comparable within an allelic series), the binding signal [18] was 8.28 upbm affinity estimate (log intensity, higher = more binding, comparable within an allelic series) and the binding signal [19] was 8.28 upbm affinity estimate (log intensity, higher = more binding, comparable within an allelic series). The binding signal [3] was 8.13 upbm affinity estimate (log intensity, higher = more binding, comparable within an allelic series), the binding signal [5] was 6.29 upbm affinity estimate (log intensity, higher = more binding, comparable within an allelic series) and the binding signal [20] was 9.59 upbm affinity estimate (log intensity, higher = more binding, comparable within an allelic series). For the same sequence, the binding signal [10] was 6.46 upbm affinity estimate (log intensity, higher = more binding, comparable within an allelic series), the binding signal [11] was 6.46 upbm affinity estimate (log intensity, higher = more binding, comparable within an allelic series) and the binding signal [21] was 9.4 upbm affinity estimate (log intensity, higher = more binding, comparable within an allelic series). For the same sequence, the binding signal [13] was 6.53 upbm affinity estimate (log intensity, higher = more binding, comparable within an allelic series).
In the case of AATAATTG, the binding signal [1] is reported as 12.3 upbm affinity estimate (log intensity, higher = more binding, comparable within an allelic series), the binding signal [22] is reported as 9.89 upbm affinity estimate (log intensity, higher = more binding, comparable within an allelic series) and the binding signal [23] is reported as 13.5 upbm affinity estimate (log intensity, higher = more binding, comparable within an allelic series). For the same sequence, the binding signal [24] was 11.2 upbm affinity estimate (log intensity, higher = more binding, comparable within an allelic series), the binding signal [25] was 12.8 upbm affinity estimate (log intensity, higher = more binding, comparable within an allelic series) and the binding signal [5] was 12.4 upbm affinity estimate (log intensity, higher = more binding, comparable within an allelic series). For the same sequence, the binding signal [26] was 11.3 upbm affinity estimate (log intensity, higher = more binding, comparable within an allelic series), the binding signal [7] was 12.6 upbm affinity estimate (log intensity, higher = more binding, comparable within an allelic series) and the binding signal [27] was 11.5 upbm affinity estimate (log intensity, higher = more binding, comparable within an allelic series). For the same sequence, the binding signal [28] was 11.3 upbm affinity estimate (log intensity, higher = more binding, comparable within an allelic series), the binding signal [9] was 13.7 upbm affinity estimate (log intensity, higher = more binding, comparable within an allelic series) and the binding signal [29] was 11 upbm affinity estimate (log intensity, higher = more binding, comparable within an allelic series). For the same sequence, the binding signal [10] was 8.84 upbm affinity estimate (log intensity, higher = more binding, comparable within an allelic series), the binding signal [30] was 11.1 upbm affinity estimate (log intensity, higher = more binding, comparable within an allelic series) and the binding signal [31] was 10.3 upbm affinity estimate (log intensity, higher = more binding, comparable within an allelic series). For the same sequence, the binding signal [11] was 10.8 upbm affinity estimate (log intensity, higher = more binding, comparable within an allelic series), the binding signal [32] was 11.1 upbm affinity estimate (log intensity, higher = more binding, comparable within an allelic series) and the binding signal [33] was 9.75 upbm affinity estimate (log intensity, higher = more binding, comparable within an allelic series). The binding signal [34] was 7.6 upbm affinity estimate (log intensity, higher = more binding, comparable within an allelic series), the binding signal [12] was 13.4 upbm affinity estimate (log intensity, higher = more binding, comparable within an allelic series) and the binding signal [13] was 8.12 upbm affinity estimate (log intensity, higher = more binding, comparable within an allelic series). The binding signal [35] was 13.2 upbm affinity estimate (log intensity, higher = more binding, comparable within an allelic series).
With CCAGCGCA the binding signal [1] was 6.46 upbm affinity estimate (log intensity, higher = more binding, comparable within an allelic series), the binding signal [36] was 9.45 upbm affinity estimate (log intensity, higher = more binding, comparable within an allelic series) and the binding signal [37] was 10 upbm affinity estimate (log intensity, higher = more binding, comparable within an allelic series). For the same sequence, the binding signal [5] was 6.4 upbm affinity estimate (log intensity, higher = more binding, comparable within an allelic series), the binding signal [38] was 9.65 upbm affinity estimate (log intensity, higher = more binding, comparable within an allelic series) and the binding signal [7] was 9.46 upbm affinity estimate (log intensity, higher = more binding, comparable within an allelic series). For the same sequence, the binding signal [39] was 9.5 upbm affinity estimate (log intensity, higher = more binding, comparable within an allelic series), the binding signal [40] was 10 upbm affinity estimate (log intensity, higher = more binding, comparable within an allelic series) and the binding signal [9] was 9.44 upbm affinity estimate (log intensity, higher = more binding, comparable within an allelic series). For the same sequence, the binding signal [10] was 6.49 upbm affinity estimate (log intensity, higher = more binding, comparable within an allelic series), the binding signal [41] was 7.28 upbm affinity estimate (log intensity, higher = more binding, comparable within an allelic series) and the binding signal [11] was 6.38 upbm affinity estimate (log intensity, higher = more binding, comparable within an allelic series). For the same sequence, the binding signal [42] was 9.6 upbm affinity estimate (log intensity, higher = more binding, comparable within an allelic series), the binding signal [12] was 9.44 upbm affinity estimate (log intensity, higher = more binding, comparable within an allelic series) and the binding signal [13] was 6.38 upbm affinity estimate (log intensity, higher = more binding, comparable within an allelic series). The binding signal [43] was 7.16 upbm affinity estimate (log intensity, higher = more binding, comparable within an allelic series) and the binding signal [44] was 7.39 upbm affinity estimate (log intensity, higher = more binding, comparable within an allelic series).
